Results as given in PubChem BioAssay (NCI).
The panel holds about 79,000 compounds, 15% with a hit somewhere; the sample as a whole holds those more often. A number with no mark means an inactive call. Calls of active or inactive are those of the source. Rule as the data show it: active = growth inhibition above about 70%; inactive = the rest.

Legend:
[1] = NCI Yeast Anticancer Drug Screen. Data for the rad50 strain (AID 155);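 also: 0% = growth of vehicle-only cultures of the same strain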; settings: S. cerevisiae rad50 strain growth inhibition; at 50.0 µM; stronger effect = higher value
Method in brief: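 Relative growth inhibition (compound vs vehicle) was measured in yeast with a defined repair-gene alteration.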

[2] = NCI Yeast Anticancer Drug Screen. Data for the mec2-1 strain (AID 157); settings: S. cerevisiae mec2-1 strain, at 50.0 µM, stronger effect = higher value
Method in brief: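 Test agents were screened against the mec2-1 yeast strain, with defined DNA repair or cell cycle alteration. Growth was scored as inhibition against vehicle-only controls.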

[3] = NCI Yeast Anticancer Drug Screen. Data for the sgs1 mgt1 strain (AID 161);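 also: 0% = growth of cultures given vehicle only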; settings: S. cerevisiae sgs1 mgt1 strain, at 50.0 µM, stronger effect = higher value
Method in brief: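 Test agents were incubated with a DNA-repair-mutant yeast strain. Growth was then read and compared against vehicle-treated controls.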

[4] = NCI Yeast Anticancer Drug Screen. Data for the cln2 rad14 strain (AID 165);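 also: 0% = growth equal to vehicle treated cultures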; settings: S. cerevisiae cln2 rad14 strain, at 50.0 µM, stronger effect = higher value
Method in brief: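 Growth of compound-exposed yeast (cln2 rad14 genotype) measured and expressed as inhibition relative to vehicle.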

[5] = NCI Yeast Anticancer Drug Screen. Data for the bub3 strain (AID 167); settings: S. cerevisiae bub3 mutant strain, at 50.0 µM, stronger effect = higher value
Method in brief: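 Screening used yeast with an engineered genetic alteration affecting cell cycle control. Compound-exposed cultures were compared with vehicle cultures, and reduced growth was taken as inhibition.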

[6] = NCI Yeast Anticancer Drug Screen. Data for the mlh1 rad18 strain (AID 175); settings: S. cerevisiae mlh1 rad18 strain growth inhibition; at 50.0 µM; stronger effect = higher value
Method in brief: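 In this whole-cell yeast screen, a strain with altered DNA damage repair is challenged with compound, and its growth is measured against matched vehicle-treated controls.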

SMILES	growth inhibition [1]	growth inhibition [2]	growth inhibition [3]	growth inhibition [4]	growth inhibition [5]	growth inhibition [6]
C#CCn1c(I)cc2c(c1=O)COC(=O)[C@]2(O)CC	0.95%	-3.3%	19.6%	-5.4%	6.35%	-31.8%
CCOC(=N)CC(O)C(Cl)(Cl)Cl (stereo not drawn)	-2.05%	1.7%	-10.1%	-47.2%	22%	-6.25%
CCOC(=O)NP(=O)(Nc1ccc(C)cc1)Nc1ccc(C)cc1	6.2%	-12%	-0.3%	6.75%	-9.55%	-1.45%
C[Si](C)(C)CS(=O)[O-].[C-]#[O+].[C-]#[O+].[Fe+6].[c-]1[c-][c-][cH-][c-]1	0.1%	8.8%	20.7%	-12.2%	-3.85%	6.65%
O=C(NCC(O)CO)c1cc(N(CCCl)CCCl)c([N+](=O)[O-])cc1[N+](=O)[O-] (stereo not drawn)	3.8%	-35.9%	-10.5%	-63.6%	-10.4%	6.35%
CN1CCC2(CC1)COCc1ccccc12	-9.4%	-5.55%	-2.7%	-19.1%	11.2%	4.8%
CCNC1CCCCC1	26.3%	-5.45%	-14.2%	29.1%	-19.1%	20.1%
CCC(=O)C(CC(C)[N+](C)(C)C)(c1ccccc1)c1ccccc1 (stereo not drawn)	-3.05%	-4.95%	-4.6%	3.35%	-18.5%	6.5%
SCc1ccccc1.[Cu+2]	-1.4%	-15.9%	-0.45%	-35.1%	-50.7%	-2.75%
Cc1ccc(NN=O)nc1	-13.9%	3.15%	-3.9%	15.2%	-10.6%	-13.8%
O=C1NN2CCCN=C2c2cnccc21	-12.3%	4.5%	11.4%	-34.6%	27.6%	-7.4%
CN1CCC(O)(c2ccccc2)C(c2ccccc2)C1 (stereo not drawn)	0.25%	1.05%	-8.45%	0.4%	0.6%	-0.05%
CCCN(C)C(C)(C)C(=O)c1ccccc1	8.8%	-3.95%	-20.2%	-10.2%	-18.9%	-8.1%
CNC(C)Cc1ccccc1OC (stereo not drawn)	-10.8%	-12.4%	-1.2%	2.65%	-4.55%	11.4%
O=P(NCCCl)(NCCCl)Oc1ccccc1	-19.5%	-0.5%	-18.8%	-16.1%	-7.25%	-13.1%
N#Cc1ccc(C(Cl)(Cl)Cl)cc1	1.5%	-17.6%	-5.8%	-25.4%	-3.15%	-5.65%
O=C(O)c1cccc(Cl)c1	31.6%	6%	19.1%	10.9%	25.9%	8.2%
Cn1c(=O)oc(=O)c2ccccc21	-0.45%	-15.3%	-17.4%	-3.1%	-27.4%	6.85%
O=C(O)C(O)CO.[Pb] (stereo not drawn)	-1.95%	0.35%	-2.5%	12.4%	-15.7%	9.85%

SMILES	growth inhibition [1]	growth inhibition [2]	growth inhibition [3]	growth inhibition [4]	growth inhibition [5]	growth inhibition [6]
COc1c2c(cc3c1OCO3)[C@]13C=C[C@H](OC)C[C@H]1N(C2)CC3O (stereo partly drawn)	17.2%	5.75%	3.6%	-0.55%	1.55%	-53.9%
O=C(O)c1cccc([As]=[As]c2cccc(C(=O)O)c2)c1 (stereo not drawn)	8.4%	-9.35%	-8.75%	83.2% (active)	-65.3%	1%
C1CCC2[N-]CCCC2C1.C1CCC2[N-]CCCC2C1.[Cl][Pt+2][Cl] (stereo not drawn)	42.2%	36%	55.2%	22.9%	59.4%	64.6%
Cc1ccc(S(N)(=O)=O)cc1 (tested in a mixture with another compound)	14.9%	7.9%	8.8%	10.8%	29.4%	13%
C/C=C/CC1(CC)C(=O)NC(=O)NC1=O	16.9%	10.9%	11.8%	16.6%	2%	8.1%
CC1CC(C)(C)[N+](C)(CCC(C(N)=O)(c2ccccc2)c2ccccc2)C1 (stereo not drawn)	-8.2%	-5.15%	-7.8%	12.3%	-16.4%	3.05%
NC(N)=N/N=C/c1ccc(Cl)c(Cl)c1	8.45%	-3.15%	-8.2%	-9.25%	-3.6%	21.4%
O=[As](c1ccccc1Br)(c1ccccc1Br)c1ccccc1Br	70%	19.2%	58.7%	13.4%	22.2%	20.9%
Cn1c2c(c3ccccc31)CCN1OCC=C[C@@H](C(=O)O)[C@@H]21	-8.3%	3.15%	-6.3%	5.55%	42.3%	-8.85%
Cc1ccc(C(=O)O[C@H](C(=O)O)[C@H](OC(=O)c2ccc(C)cc2)C(=O)O)cc1	18.1%	-4.05%	-19.6%	10.4%	2.6%	-11.1%
CSC(SC)=C(C(=O)O)P(=O)(O)O	-32.4%	-3.05%	-8.2%	19.1%	-9.8%	-16.6%
COc1cccc2c1C(=O)c1c(O)c3c(c(O)c1C2=O)C[C@@](O)(C(=O)CO)C[C@@H]3OC1CC(N2CCOCC2C#N)C(O)C(C)O1 (stereo partly drawn)	90.1% (active)	91.2% (active)	92.4% (active)	89.8% (active)	90.5% (active)	91% (active)
COc1ccc2c(c1)CC(CN1CCC3(CC1)C(=O)N(C)CN3c1ccccc1)O2 (stereo not drawn)	-24.6%	0.95%	-19.7%	-27.4%	0.45%	-9.8%
O=c1n(Cc2ccccc2)c2ccccc2n1CC1CS1 (stereo not drawn)	55.5%	21.4%	62.9%	4.75%	15.8%	31.1%
OC1CN=C2c3ccccc3C(O)(c3ccc(Cl)cc3)N2C1 (stereo not drawn)	23.8%	22.1%	37.2%	-1.9%	22.7%	37.5%
OCCN=Cc1c[nH]c2ccccc12	-49.9%	-42.9%	-28.1%	3.85%	-42.5%	-13.9%
Nc1noc(N)n1	-43%	-22.1%	-26.8%	-23.1%	-18.1%	-28.4%
[C-]#[O+].[C-]#[O+].[C-]#[O+].[Cr].c1ccc([PH+](CC[As](c2ccccc2)c2ccccc2)CC[As](c2ccccc2)c2ccccc2)cc1	5.45%	-7.65%	27.7%	2.6%	11.1%	38.9%
Nc1ccc(Sc2ccc(N)cc2)cc1	15.5%	0.35%	-0.6%	-53.1%	-8.25%	23.1%
